Screens deposited in PubChem by several laboratories.
Most compounds without a hit are left out; they make up all but 4.3% or so of the library.
BoNT-F LC inh = inhibitors of Botulinum neurotoxin F light chain protease | Multiplex microsphere protease cleavage assay, flow cytometry | inhibition, % at 10 µM | 360,000 compounds, 0.22% hits | AID 588497; in the data active means inhibition above about 35%, passing the limit was not always enough; inconclusive means no clear call, values can overlap the other calls; further: plate controls were buffer without enzyme for full effect and enzyme alone for no effect
BoNT-A LC inh2 = blocks Botulinum neurotoxin A light chain protease. multiplex microsphere protease substrate cleavage, flow cytometry. 360,000 compounds, 0.17% hits. inhibition, % at 10 µM. AID 588499; further: plate controls were buffer without enzyme for full effect and enzyme alone for no effect
Anthrax LF prot = anthrax lethal factor protease inhibition. multiplex microsphere protease cleavage assay, LF. inhibition, % at 10 µM. AID 588501. 360,000 compounds, 0.12% hits; further: plate controls were buffer without enzyme for full effect and enzyme alone for no effect
Target sequence (P15917 whole entry, looked up): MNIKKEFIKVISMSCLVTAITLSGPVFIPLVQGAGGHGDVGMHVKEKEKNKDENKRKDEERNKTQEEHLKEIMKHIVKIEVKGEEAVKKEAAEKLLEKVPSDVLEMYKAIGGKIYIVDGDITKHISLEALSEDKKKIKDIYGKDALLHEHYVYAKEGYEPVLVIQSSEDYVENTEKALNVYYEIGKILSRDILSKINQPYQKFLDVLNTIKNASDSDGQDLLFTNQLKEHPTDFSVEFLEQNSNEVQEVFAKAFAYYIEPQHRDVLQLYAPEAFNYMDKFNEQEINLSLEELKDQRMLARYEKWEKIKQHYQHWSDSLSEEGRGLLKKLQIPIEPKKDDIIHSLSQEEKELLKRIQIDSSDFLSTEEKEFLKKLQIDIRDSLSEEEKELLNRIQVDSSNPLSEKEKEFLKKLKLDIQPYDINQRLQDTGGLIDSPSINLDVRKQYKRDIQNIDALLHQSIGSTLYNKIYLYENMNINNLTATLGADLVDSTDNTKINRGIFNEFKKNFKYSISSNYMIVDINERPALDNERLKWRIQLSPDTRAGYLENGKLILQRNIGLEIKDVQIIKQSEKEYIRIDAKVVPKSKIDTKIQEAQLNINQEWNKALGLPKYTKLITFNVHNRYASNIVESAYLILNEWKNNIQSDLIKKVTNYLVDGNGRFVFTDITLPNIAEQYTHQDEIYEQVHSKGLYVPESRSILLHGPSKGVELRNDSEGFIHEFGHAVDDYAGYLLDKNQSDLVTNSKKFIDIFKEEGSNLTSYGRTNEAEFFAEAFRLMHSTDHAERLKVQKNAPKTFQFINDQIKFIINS
Bead autofluor = counter-screen for toxin protease inhibitors: compound fluorescence; fluorescence intensity (no concentration beside the values); compound autofluorescence counterscreen, microsphere flow cytometry; hits give high values; 360,000 compounds, 3.1% hits; in the data active means fluorescence intensity above about 16000; inconclusive means no clear call, values can overlap the other calls
MazF activator = activators of E. coli MazEF toxin-antitoxin RNase; P0AE70; FAM/BHQ RNA-DNA oligo cleavage fluorescence, 5 h; activation, % at 20 µM; 350,000 compounds, 0.32% hits; in the data active means activation above about 50%
PfHsp40 rescue = compounds rescuing yeast from Plasmodium falciparum HSP40 toxicity; growth rescue, % at 12.5 µM; S. cerevisiae expressing PfHsp40, growth rescue, ATP luminescence; 340,000 compounds, 0.68% hits; AID 504582; in the data active means growth rescue above about 28%, passing the limit was not always enough; inconclusive means no clear call, values can overlap the other calls;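 further: yeast W303a lacking pdr1 and pdr3 grown in galactose medium; growth measured after three days at 30 °C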
* marks the source's active call; other numbers are inactive results; u = inconclusive; x = no result shown. Unless noted, no stated cut-off is given here; in the data, active means inhibition above about 30%; inconclusive means no clear call, values can overlap the other calls; inactive means below that.

SMILES	BoNT-F LC inh	BoNT-A LC inh2	Anthrax LF prot	Bead autofluor	MazF activator	PfHsp40 rescue
N#Cc1c(N)nc(N2CCCC2)c(C#N)c1-c1ccc(Cl)cc1	-6	-1	-6	9535	66*	3
CC(=O)c1cccc(S(=O)(=O)N2CCC(C(=O)Oc3ccc(-c4nnco4)cc3)CC2)c1	-11	0	-3	3414	-35	0
COc1cc(CNc2ncnc3c2ncn3[C@H]2CN(CCc3ccccc3)C[C@@H](CO)O2)cc(OC)c1OC	3	0	6	2917	x	x
COc1ccc(-c2cc(C(=O)NCc3ccccc3)no2)cc1OC	3	3	4	21267*	-1	1
NC(CO)C(=O)NNCc1ccc(O)c(O)c1O (stereo unspecified)	-9	-3	-21	5923	223*	2
O=C(O)C1C(c2ccccc2)C(C(=O)OCc2ccco2)C1c1ccccc1 (stereo unspecified)	-1	-1	-1	23151*	1	0
CN(CC(=O)NCc1ccc(F)cc1)S(=O)(=O)c1ccc(Br)s1	23	-1	1	3511	2	1
O=C(CC1SC2=NCCN2C1=O)Nc1ccc(Br)cc1 (stereo unspecified)	-2	-4	0	21829*	-4	0
Cn1nc(C(=O)OCC(=O)Nc2ccc(SC(F)F)cc2)c2ccccc2c1=O	-1	0	-13	3754	-21	6
CCn1c(O)c(/C=N/N=C/c2ccccc2)c2ccc(C3=NNC(=O)CC3)cc21	0	2	-2	22930*	747*	-2
Cn1c(/C=C/c2ccccc2)nc2ccccc21	3	0	-2	4364	0	-4
CCOC(=O)N1CCN(CC(=O)N2c3ccccc3CC2C)CC1 (stereo unspecified)	-3	-3	0	25433*	12	0
CC1CCN(C(=O)c2[nH]cnc2C(=O)Nc2nccs2)CC1	-6	0	0	3961	9	0
CCOC(=O)c1c(C)c(C(=O)NCc2ccc3c(c2)OCO3)c(C)n1CC	-2	0	1	2126	1	-1
Cc1ccc(S(=O)(=O)NCCC(=O)N2CC(C)OC(C)C2)cc1C (stereo unspecified)	12	5	0	4420	1	-1
COC(=O)c1cc(OC)c(OC)cc1NC(=O)CSc1nnc(-c2cccnc2)n1C	-6	-4	1	20945*	9	0
O=C(N=c1ccn(-c2nc3ccccc3nc2NS(=O)(=O)c2ccc(Cl)cc2)cc1)c1cccs1	-2	0	-4	5100	92*	1
CCOC(=O)CNC(=O)Cn1cnc2c(nnn2-c2ccc(C)cc2)c1=O	10	10	-12	18628*	-8	0
CC1(C)NC(=O)N(CC(O)COC2CCCCC2)C1=O (stereo unspecified)	6	0	-1	3474	7	-2
CCOc1ccc(S(=O)(=O)NCc2cccnc2)cc1C	-9	-1	1	4322	-4	0
Cc1nn(C)c(C)c1S(=O)(=O)N(CC(=O)NCCCN1CCC(C)CC1)c1ccc(C(C)C)cc1	3	0	0	4467	0	1
C=CCc1cccc(CNc2nc3ccccc3n2C(C)C)c1O	-3	u	-4	23489*	3	0
O=C(NCc1ccc(Cl)cc1)C1=Cc2cc(Cl)ccc2OC1	1	2	1	21246*	1	0
CCN1C(=O)c2ccccc2S(=O)(=O)c2ccc(C(=O)NCCOC)cc21	61*	2	10	2966	3	-2
NC(=O)c1c(NC(=O)c2ccccc2)sc2c1CCN(Cc1ccccc1)C2	-9	0	-9	5985	116*	2
SMILES	BoNT-F LC inh	BoNT-A LC inh2	Anthrax LF prot	Bead autofluor	MazF activator	PfHsp40 rescue
COc1cc(O)c(CC=C(C)C)c(O)c1C(=O)CCc1ccc(O)cc1	-10	-1	-5	5502	12	210*
Oc1ccccc1-[n+]1c(-c2ccccc2)cc(-c2ccccc2)c(O)c1-c1ccccc1	-17	0	-1	3828	-10	42*
Cc1ccc(C)c(Cn2nnc3c(=O)[nH]c(C(=O)NCc4ccco4)nc32)c1	1	2	-9	22656*	-8	1
O=P(Nc1c(Cl)cccc1Cl)(c1ccccc1)c1nc2c(s1)CCCC2 (stereo unspecified)	-3	-3	-9	23723*	-5	1
Cn1c(=O)c(C(=O)c2ccccc2)nc2ccccc21	-6	1	0	2379	0	1
COc1cccc(CNC(=O)C2CCN(S(=O)(=O)c3cccc4nonc34)CC2)c1	1	-1	-4	4723	0	0
COc1ccc2ccc(OCC(=O)Nc3cc(C)on3)cc2c1	3	1	4	5651	-27	0
COc1ccc(-c2c3c(nc4sc(C(=O)Nc5ccccc5)c(N)c24)CCC3)cc1	8	3	1	15948	-10	-1
O=C1NC[C@@H](Cc2cccc3ccccc23)N(CC2(c3ccccc3)CC2)C1=O	6	0	2	3021	6	2
Cc1ccc(S(=O)(=O)c2nc(NCc3ccc4c(c3)OCO4)sc2Cl)cc1	0	3	1	25130*	-9	1
O=C(CCc1ccccc1)NNC(=O)COc1ccccc1	-4	u	-2	24872*	6	-1
COc1ccc(N(C(=O)c2ccco2)S(=O)(=O)c2cc(Cl)c(Cl)cc2Cl)cc1	-6	-1	-6	23813*	-9	0
COc1cc(C)ccc1OCCOCCOc1ccc(C)cc1[N+](=O)[O-]	-6	-1	-1	2601	0	5
O=C(COC(=O)/C=C/c1cccc([N+](=O)[O-])c1)Nc1cccnc1Cl	3	0	-8	3511	1	u
CC(C(=O)OCC(=O)NC1CCCCC1)N1C(=O)c2ccccc2C1=O (stereo unspecified)	-5	0	1	3785	5	1
COC(=O)Cn1cnc2c(oc3ccccc32)c1=O	7	-1	4	5856	0	-1
CN(c1ccc(OCC(=O)NC2CCC(O)CC2)cc1)S(=O)(=O)c1ccc(Cl)cc1 (stereo unspecified)	-1	0	-12	3746	-1	1
N#C/C(=C\c1ccc(-c2nc3ccccc3s2)o1)C(N)=O	u	4	-2	4382	5	0
COc1ccc(-c2cc3nc(C)c(CCC(=O)NCc4ccco4)c(C)n3n2)c(OC)c1	0	-1	-1	20470*	6	0
CSc1ccccc1C(=O)Nc1cccc(C)c1	11	u	-4	17403*	1	-1
CCN(CC)c1ccc(C(=O)NNC(=O)CN2C(=O)NC3(CCCCC3)C2=O)cc1	1	-2	2	6251	2	1
CC(NC(=O)c1ccco1)C(=O)OCc1cccc(Cl)c1 (stereo unspecified)	-10	-6	-1	25194*	-2	-1
CN(C)c1oc(-c2ccccc2)nc1C#N	1	0	-4	22791*	2	0
COC(=O)c1c(-c2ccccc2)csc1N	19	1	-2	u	-12	0
Cc1cc(NC(=O)/C(C#N)=C/c2ccc(-c3cccc(C(F)(F)F)c3)o2)n(-c2ccccc2)n1	-3	1	2	2518	-7	1
OCCN(CCO)c1cc2c3ccccc3ccc2c2ccccc12	-4	-1	2	4020	19	529*
COc1ccc(CNC2=CC(=O)CC(C)(C)C2)cc1	-4	-2	-1	24712*	9	-1
CCc1ccccc1NC(=O)Cn1nnc(-c2cccnc2)n1	2	0	-1	22832*	13	0
